CHX counter = Cycloheximide Counterscreen for Small Molecule Inhibitors of Shiga Toxin | hit rate 12% among 300,000 | max response, % | AID 2314, 2010 | cell reporter, cycloheximide protein synthesis inhibition counterscreen; in the data active = max response mostly above about 13%, no sharp cut-off; inactive = mostly below about 14%; also: read at 38.3 µM for the half of the compounds with a filed dose
Shiga toxin inh = A qHTS for Small Molecule Inhibitors of Shiga Toxin. Vero cells, Shiga toxin protein synthesis inhibition reporter. inhibition, % at 38.7 µM. hit rate 9.2% among 290,000; in the data active = inhibition mostly above about 28%, no sharp cut-off; inactive = mostly below about 43%
NS1 function inh = qHTS Assay for Inhibitors of Influenza NS1 Protein Function; Potency, µM (series often up to 46.1 µM); hit rate 0.4% among 270,000; calls by dose curve; also: actives are rising curves; nearly all actives have a fitted effect of over 50% in size
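OD600 was taken as the measure of yeast growth restored by compound in an NS1-expressing S. cerevisiae strain. Cells had been washed out of glucose medium and diluted 1:100 into galactose -URA medium, pH 6.0.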
LmPK inh = qHTS Assay for Inhibitors of Leishmania Mexicana Pyruvate Kinase (LmPK); AID 1721, 2009; Q27686; hit rate 0.37% among 290,000; Potency, µM (highest dose often 57.5 µM), actives largely listed as inhibitors; purified LmPK, Kinase-Glo ATP luminescence, 1 h
Target sequence (Q27686 whole entry, looked up): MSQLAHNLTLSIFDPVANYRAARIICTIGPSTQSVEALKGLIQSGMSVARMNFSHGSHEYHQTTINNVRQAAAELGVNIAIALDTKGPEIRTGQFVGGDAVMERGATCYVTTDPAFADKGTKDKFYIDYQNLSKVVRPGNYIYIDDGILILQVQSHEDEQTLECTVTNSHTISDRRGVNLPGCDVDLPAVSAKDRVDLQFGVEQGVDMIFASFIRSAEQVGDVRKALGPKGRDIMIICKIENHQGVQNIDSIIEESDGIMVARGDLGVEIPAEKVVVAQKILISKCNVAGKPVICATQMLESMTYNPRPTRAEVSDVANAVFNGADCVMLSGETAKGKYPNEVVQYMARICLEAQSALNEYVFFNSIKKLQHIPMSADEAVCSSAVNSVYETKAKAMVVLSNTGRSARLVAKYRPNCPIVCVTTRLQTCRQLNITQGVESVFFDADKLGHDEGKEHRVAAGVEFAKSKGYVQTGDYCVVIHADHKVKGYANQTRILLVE
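Purified LmPK (0.1 nM) with 0.5 mM PEP and 0.1 mM ADP in imidazole buffer pH 7.2 with MgCl2/KCl, 1 h at room temperature. ATP formed was read by luciferase luminescence and normalized to no-enzyme and uninhibited controls.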
Giardia FBPA inh = qHTS Assay for Inhibitors of Fructose-1,6-bisphosphate Aldolase from Giardia Lamblia. A8B2U2. purified Giardia FBPA. Potency, µM (doses to about 59.6 µM), hits mostly inhibitors. hit rate 0.71% among 290,000; also: nearly all actives have a fitted effect of over 55% in size
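40 nM FBPA preincubated 10 min at RT with compound (up to 57.5 uM final), then substrate plus GAPDH/TPI/NAD/arsenate coupling and diaphorase/resazurin added. Fluorescence read after 20 min at RT, 525/598 nm.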
Each line names hits and unclear results; the compound was inactive in the other large screens. Rows were chosen to be rich in hits. Some 14% of all compounds tested hit in one or more screens of this group. Unless noted, calls follow the shape of the dose curve; as a rule, active = well fitted curve in the direction sought with a large enough effect; inconclusive = small, poorly fitted or top-dose-only effect, or another doubt; inactive = no such curve, though single readings can be large; an effect the other way counts as inactive or inconclusive.

O=C(CSc1ccc(-c2ccco2)nn1)NCc1ccc(F)cc1	none
O=c1c2ccccc2nc2ccccn12	CHX counter 41.5, Shiga toxin inh 70.1 (no result: NS1 function inh)
CN=C(c1ccc(C)cc1)n1c(=S)nc(-c2ccc(C)cc2)n(C)c1=S	CHX counter 43, Shiga toxin inh 85
O=C(CSc1nnc(-c2ccco2)c(-c2ccco2)n1)Nc1ccccc1	CHX counter 31, NS1 function inh inconclusive, Giardia FBPA inh inconclusive
COc1ccc2cc(C(=O)c3ccccc3)c(=O)oc2c1	CHX counter 45.1, Shiga toxin inh 93.7
COc1cc(=O)[nH]c(SCC(=O)Nc2nc3c(s2)CCCC3)n1	none
O=C(Nc1cccc2ccccc12)N(CCO)C1CCS(=O)(=O)C1 (centres undefined)	none
COc1ccc(-c2csc(NNC3=NCCCCC3)n2)cc1	CHX counter 29, Shiga toxin inh 26, Giardia FBPA inh inconclusive (no result: NS1 function inh)
Cc1ccc(-n2nnnc2SCn2nnc3ccccc3c2=O)cc1	CHX counter 62, Shiga toxin inh 95
CC(=O)N1CCCN(C(=O)c2ccc3nc(Cc4cccc(Cl)c4)oc3c2)CC1	none
Cc1nc2sc(C#N)c(N)c2c2c1CCCC2	none
COc1cccc(-c2nnc(NC(=O)c3ccco3)s2)c1	CHX counter 32, Shiga toxin inh 96 (no result: Giardia FBPA inh)
CC[C@H](C)[C@H](NC(=O)[C@H](CC(=O)O)NC(=O)[C@H](CC(N)=O)NC(=O)[C@@H](NC(=O)[C@H](CCCNC(=N)N)NC(=O)[C@@H](NC(=O)[C@@H](NC(=O)[C@@H](NC(=O)[C@@H](NC(=O)[C@H](CCCCN)NC(=O)[C@@H](NC(=O)[C@H](CC(C)C)NC(=O)[C@@H](NC(=O)[C@H](CCCCN)NC(=O)[C@@H](NC(=O)[C@H](CC(=O)O)NC(=O)[C@H](CC(=O)O)NC(=O)[C@H](CCC(N)=O)NC(=O)[C@@H](NC(=O)[C@H](CCCCN)NC(=O)[C@H](CCC(N)=O)NC(=O)[C@@H](NC(=O)[C@@H]1CCCN1C(=O)[C@@H](N)C(C)C)[C@@H](C)CC)C(C)C)[C@@H](C)O)[C@@H](C)O)[C@@H](C)CC)[C@@H](C)O)[C@@H](C)CC)C(C)C)[C@@H](C)O)[C@@H](C)CC)C(=O)N[C@@H](CO)C(=O)N[C@@H](Cc1cnc[nH]1)C(=O)N[C@H](C(=O)N[C@@H](CCC(N)=O)C(=O)N[C@@H](CO)C(=O)N[C@H](C(=O)N[C@@H](CO)C(=O)N[C@@H](CO)C(=O)N[C@@H](CCCCN)C(=O)N[C@@H](CCC(N)=O)C(=O)N[C@@H](CCCCN)C(=O)O)C(C)C)[C@@H](C)O	none (no result: NS1 function inh, LmPK inh)
COc1cc(C(=O)NNC(=O)c2ccc(NC(=O)C(C)(C)C)cc2)cc(OC)c1OC	none
CC(C)(C)c1ccc(C(=O)Nc2cccc3ncccc23)cc1	none
Cc1cc(C)cc(C(=O)NC(CC(N)=O)c2ccc(NCCN3CCCC3)c([N+](=O)[O-])c2)c1 (centres undefined)	none
CCn1cc(Cl)c(C(=O)N2N=C(c3ccc4ccccc4c3)CC2c2ccccc2O)n1 (centres undefined)	none
CC(C)c1ccc(N2CC(C)(C)C2=O)cc1	CHX counter 29, Shiga toxin inh 74 (no result: NS1 function inh)
Cc1ccccc1OCc1ccc(C(=O)N2CCOCC2)o1	none
O=C(CCSc1ccc(Cl)cc1)N1CCOCC1	CHX counter 29, Shiga toxin inh 53
COc1ccc2c(c1)nc(SCC(C)O)n2C (centres undefined)	CHX counter 12
Cc1cc(C)cc(C(=O)N(c2ccccn2)C(C)c2ccco2)c1 (centres undefined)	none
Cc1ccc(-c2nc3ccccc3c(=O)o2)cc1	CHX counter 23.1 (no result: Shiga toxin inh)
Cc1cc(C)n2nc(-c3ccc(F)cc3)nc2n1	CHX counter 24, LmPK inh inconclusive
CN(C)C(=O)c1ccc(-c2cncnc2N2CCNCC2)cc1	none (no result: CHX counter, Shiga toxin inh, NS1 function inh, LmPK inh)
CCOC(=O)c1sc(-c2ccccn2)nc1C	CHX counter 45, Shiga toxin inh 112 (no result: NS1 function inh)
COc1ccc(CN2CCC(C(=O)c3ccc(Cl)cc3)CC2)cc1	none (no result: Shiga toxin inh)
Nc1ccc(-c2nc3c(Cl)cc(N)cc3[nH]2)cc1	none
Cc1ccccc1OCCNC(=O)/C=C/c1ccccc1	Shiga toxin inh 24.1
COc1ccc(-c2nc3cccc(C)n3c2NCc2ccco2)cc1OC	CHX counter 16.1, Giardia FBPA inh inconclusive
O=C(Nc1cc(C(F)(F)F)cc(C(F)(F)F)c1)c1cc(Cl)ccc1O	none (no result: NS1 function inh, LmPK inh)
COc1cccc(NC(=O)c2ccc(C(=O)c3ccccc3)o2)c1	CHX counter 38, Shiga toxin inh 93 (no result: NS1 function inh)
O=C(Nc1ccccc1OC(F)F)c1cc2c(s1)CCC2	CHX counter 40, Shiga toxin inh 43
CCOC(=O)OCC1OC(c2ccccc2)C=CC1Oc1ccc2oc(=O)cc(C)c2c1 (centres undefined)	none (no result: CHX counter, Shiga toxin inh, NS1 function inh, LmPK inh)
CC(C)/C(=N/[N+](C)(C)C)c1ccccc1	none (no result: CHX counter, Shiga toxin inh, LmPK inh, Giardia FBPA inh)
COc1ccc(CCC(C)Nc2ccccc2F)cc1 (centres undefined)	none
Cc1ccc(NC(=O)N2CCCC2C(=O)Nc2c(C)cc(C)cc2C)cc1 (centres undefined)	none (no result: Giardia FBPA inh)
CCCn1c(=O)n(CC(=O)NCC2CCCO2)c(=O)c2c3c(sc21)COC(C)(C)C3 (centres undefined)	none (no result: Giardia FBPA inh)
Nc1nc2ccccc2nc1N1CCCC1	none
COc1ccc2c(c1)CCN1C2CCN2C(=O)CCC21 (centres undefined)	none
COc1ccc(S(=O)(=O)N[C@@H](CSCc2ccccc2)C(=O)O)cc1	none (no result: Giardia FBPA inh)
Cc1ccc(NC(=O)N2CCCC2C(=O)Nc2nnc(C(C)C)s2)cc1 (centres undefined)	none
CCCC(C(=O)Nc1cc(S(=O)(=O)N2CCOCC2)ccc1OC)c1ccccc1 (centres undefined)	none (no result: Giardia FBPA inh)
COc1ccccc1Nc1ncnc2c1cnn2-c1cccc(C)c1	CHX counter 51, Shiga toxin inh 83
COC(=O)c1cn(CCOc2ccccc2F)c2ccccc12	CHX counter 40.4, Shiga toxin inh 71.0
O=C(N/N=C/c1ccc(Br)s1)c1cccnc1	CHX counter 26.3, Shiga toxin inh 42.1
Cc1ccc(O)c(NC(=O)c2onc(C)c2Cl)c1	CHX counter 30.3, Shiga toxin inh 66.1
CC(C)c1ccc2c(c1)C1Cc3ccccc3C1N2 (centres undefined)	CHX counter 56, Shiga toxin inh 42, Giardia FBPA inh inconclusive
COc1ccc(CNC(=O)c2ccc(NC(=O)C3CCCO3)cc2)cc1 (centres undefined)	Shiga toxin inh 26
O=C(Nc1ncc(Cl)cn1)c1cccs1	CHX counter 45.3, Shiga toxin inh 59.2, LmPK inh inconclusive
CCOc1ccc2nc(NC(=O)c3c([N+](=O)[O-])cnn3CC)sc2c1	none
O=C(Cn1cnc2ccccc2c1=O)N1CCc2ccccc2C1	CHX counter 16.7 (no result: NS1 function inh)
COc1ccccc1NC(=O)CSc1nc2ccccc2nc1N1CC(C)OC(C)C1 (centres undefined)	NS1 function inh inconclusive
COc1ccccc1C(=O)NNC(=O)c1cccc(C)c1	CHX counter 23 (no result: Shiga toxin inh)
CCc1ccc(NC(=O)CC2C(=O)N(c3ccc(Cl)cc3)C(=O)N2C2CCCC2)cc1 (centres undefined)	none (no result: NS1 function inh, LmPK inh, Giardia FBPA inh)
Cc1ccc(/C=C/C2=NN(C)C(=O)CC2)cc1	CHX counter 26.7, Shiga toxin inh 62.7 (no result: NS1 function inh)
O=C(O)c1ccc(N/N=C/C2=Cc3ccccc3OC2)cc1	CHX counter 41.0, Shiga toxin inh 72.6
Cc1cc(NC(=NC2CC2)c2ccccc2)n(-c2ccccc2)n1	none (no result: NS1 function inh)
CCN(CC)c1ccc2cc(C(=O)Nc3cccnc3N3CCOCC3)c(=O)oc2c1	none
CN(C)c1cccc(C(=O)NCC2CCCO2)c1 (centres undefined)	Shiga toxin inh 42
COc1ccc(S(=O)(=O)N(C)c2ccc(C(=O)Nc3cccnc3)cc2)cc1	none
CN1CCN(c2ncc3nc(-c4cccc(C#N)c4)c(=O)n(CCc4ccccc4)c3n2)CC1	none (no result: CHX counter, Shiga toxin inh, NS1 function inh, LmPK inh)
CCOc1ccc2oc(C(=O)NC(C)(C)CC)c(C)c2c1	CHX counter 48.0, Shiga toxin inh 66.8 (no result: NS1 function inh)
O=C(NNC(=O)[C@@H]1CCCC[C@@H]1C(=O)O)Nc1ccccc1	CHX counter 15, Shiga toxin inh 65
COc1ccc(N2C(=O)/C(=C/c3cccs3)C(=O)NC2=S)cc1	none
Cc1c2ccccc2nc2c(F)c(NC(C)C)c(F)c(F)c12	CHX counter 44.8, Shiga toxin inh 55.4
Cc1ccc(NC(=O)N(C)C)cc1Cl	CHX counter 11 (no result: NS1 function inh, LmPK inh)
COc1cc(C)ccc1OCc1cc(C(=O)N2CCN(C3CCCCC3)CC2)no1	CHX counter 48, Shiga toxin inh 58 (no result: Giardia FBPA inh)
CC(C)N(N=Nc1ccc([N+](=O)[O-])cc1)C(C)C	none
N#C/C(=C(/O)c1cc2ccccc2o1)c1nc2ccccc2s1	none
